These results are taken from the supplement of paper PMC12282887.

In the assay the test system is E. coli BW25113 marRABp lux reporter. The assay is described as follows: promoter activity interaction Z-score (Lux/OD deviation from empty-vector control); higher = stronger promoter induction by the compound. Here is the method: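 E. coli BW25113 (wild type or ΔmarA/ΔsoxS/Δrob) carrying pTU175 luxCDABE promoter reporters was grown in LB in 384-well plates at 37°C with each of 94 compounds at 4 two-fold concentrations, in biological duplicates. Luminescence and OD600 were read every 30 min for 12 h and integrated as AUC over 8 h (0-8 h WT, 1-9 h mutants). Lux AUC was divided by OD AUC; the interaction score is the residual of a Huber robust fit of each promoter against the empty-vector control, then Z-transformed per promoter.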

± gives the standard deviation of the averaged measurements.

With `CC1(C)S[C@@H]2[C@H](NC(=O)Cc3ccccc3)C(=O)N2[C@H]1C(=O)O` [Penicillin G], the “promoter activity interaction Z-score” value (0.47 µg/ml, genetic background: wild type) is -0.0595 ± 0.01; the “promoter activity interaction Z-score” value (0.47 µg/ml, genetic background: ΔmarA) is -0.219 ± 0.31; the “promoter activity interaction Z-score” value (0.47 µg/ml, genetic background: Δrob) was -0.0723 ± 0.22; the “promoter activity interaction Z-score” value (0.47 µg/ml, genetic background: ΔsoxS) is 0.0424 ± 0.095; the “promoter activity interaction Z-score” value (0.93 µg/ml, genetic background: wild type) came out at 0.124 ± 0.25; the “promoter activity interaction Z-score” value (0.93 µg/ml, genetic background: ΔmarA) is -0.178 ± 0.24. Also, the “promoter activity interaction Z-score” value is, setting by setting: (0.93 µg/ml, genetic background: Δrob) -0.0814 ± 0.19; (0.93 µg/ml, genetic background: ΔsoxS) 0.103 ± 0.11; (1.9 µg/ml, genetic background: wild type) -0.36 ± 0.024; (1.9 µg/ml, genetic background: ΔmarA) -0.244 ± 0.026; (1.9 µg/ml, genetic background: Δrob) -0.221 ± 0.14; (1.9 µg/ml, genetic background: ΔsoxS) 0.0691 ± 0.16. Besides, the “promoter activity interaction Z-score” value runs as follows: (3.7 µg/ml, genetic background: wild type) -0.195 ± 0.22; (3.7 µg/ml, genetic background: ΔmarA) -0.122 ± 0.053; (3.7 µg/ml, genetic background: Δrob) 0.035 ± 0.11; (3.7 µg/ml, genetic background: ΔsoxS) -0.0494 ± 0.053.
`Nc1ccc(C(=O)O)cc1` [4-Aminobenzoic acid]: the “promoter activity interaction Z-score” value was 0.0884 ± 0.35 (8.6 µg/ml, genetic background: wild type); 0.463 ± 0.36 (8.6 µg/ml, genetic background: ΔmarA); 0.185 ± 0.28 (8.6 µg/ml, genetic background: Δrob); 0.0813 ± 0.12 (8.6 µg/ml, genetic background: ΔsoxS); 0.277 ± 0.097 (17.1 µg/ml, genetic background: wild type); 0.444 ± 0.14 (17.1 µg/ml, genetic background: ΔmarA). Besides, the “promoter activity interaction Z-score” value is 0.444 ± 0.27 (17.1 µg/ml, genetic background: Δrob); -0.00694 ± 0.024 (17.1 µg/ml, genetic background: ΔsoxS); 0.29 ± 0.32 (34.3 µg/ml, genetic background: wild type); -0.226 ± 0.0094 (34.3 µg/ml, genetic background: ΔmarA); -0.189 ± 0.33 (34.3 µg/ml, genetic background: Δrob); 0.117 ± 0.0092 (34.3 µg/ml, genetic background: ΔsoxS). The “promoter activity interaction Z-score” value by setting is: (68.6 µg/ml, genetic background: wild type) 0.174 ± 0.024; (68.6 µg/ml, genetic background: ΔmarA) 1.1 ± 0.03; (68.6 µg/ml, genetic background: Δrob) 0.919 ± 0.45; (68.6 µg/ml, genetic background: ΔsoxS) 0.753 ± 0.38.
